Growth data for 13 compounds are collected here from PubChem BioAssay (NCI).

The structures appear in SMILES notation. About 83,000 compounds went through this panel and 20% of them were active in at least one assay; those are over-represented in the sample as a whole.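 Note: values are percent growth. 100 is the growth of untreated cells, values between 100 and 0 indicate rising inhibition; between -100 and 0 indicates cell death.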 Values without a mark were called inactive. Calls of active or inactive are those of the source. Rule for the calls: active = growth percent below 10; inactive = the rest.

Test systems include NCI-H23 lung; NCI-H226 lung; NCI-H322M lung; HOP-62 NSCLC; NCI-H460 lung; HOP-92 NSCLC; NCI-H522 lung; A549/ATCC NSCLC; 786-0 renal; COLO 205 colon.
What all share (assay): NCI-60 one-dose screen, 48 h (100 = growth as untreated, 0 = no growth, -100 = all killed)
Conditions in all cases: 10 µM unless noted

In the case of `Cc1ccc(C(SCC(N)C(=O)O)(c2ccccc2)c2ccc(C)cc2)cc1` (stereo not given), the growth in the test on NCI-H23 lung is 12.6%; with NCI-H226 lung it was 56.3%; with NCI-H322M lung it was 29.4%; in the test on HOP-62 NSCLC, 31.9%; in the test with NCI-H460 lung it was 9.22% (active); in the test on HOP-92 NSCLC it was -10.1% (active). Besides, the growth in the test with NCI-H522 lung is -19% (active); in the test on A549/ATCC NSCLC it was -2.96% (active); with 786-0 renal, 25.1%; with COLO 205 colon, -3.13% (active).
In the case of `COc1cccc(-c2nn(C(C)(C)C)cc2-c2ccnc(NCCCNS(=O)(=O)c3ccc(C)cc3)c2)c1`, the growth is 105% in the test on NCI-H23 lung; 101% with NCI-H226 lung; 106% in the test with NCI-H322M lung; 100% in the test with HOP-62 NSCLC; 103% in the test on NCI-H460 lung; 114% in the test on HOP-92 NSCLC. In addition, the growth was 99% in the test with NCI-H522 lung, 103% with A549/ATCC NSCLC, 103% in the test with 786-0 renal and 121% in the test on COLO 205 colon.
As to `O=c1cc(/C(=C2/C=CC=N2)c2ccc[nH]2)c2cc(Cl)ccc2o1`, the growth is 62.3% with NCI-H23 lung; 35% in the test with NCI-H226 lung; 55.8% with NCI-H322M lung; 50.4% with HOP-62 NSCLC; 24.3% with NCI-H460 lung; 66.5% in the test on HOP-92 NSCLC. Besides, the growth in the test on NCI-H522 lung was 56.1%; in the test with A549/ATCC NSCLC, 55.2%; in the test on 786-0 renal, 22.4%; in the test with COLO 205 colon it was 87.2%.
With `CN(C)S(=O)(=O)c1ccc(S(=O)(=O)Nc2cccc(Cl)c2N2CCCCC2)cc1`, the growth in the test with NCI-H23 lung was 84.1%; in the test with NCI-H226 lung it was 82.9%; with NCI-H322M lung, 98.7%; in the test on HOP-62 NSCLC, 87.9%; in the test on NCI-H460 lung, 93.6%; with HOP-92 NSCLC it was 72.4%. Besides, the growth in the test with NCI-H522 lung was 68.7%; in the test on A549/ATCC NSCLC it was 66.9%; in the test on 786-0 renal, 87.9%; in the test on COLO 205 colon, 106%.
Turning to `Cc1ccc(C2Oc3ccccc3C3CC(c4cccs4)=NN32)cc1` (stereo not given), the growth was 93.4% with NCI-H23 lung; 84.7% in the test on NCI-H226 lung; 91.5% with NCI-H322M lung; 105% with HOP-62 NSCLC; 101% in the test with NCI-H460 lung; 81.7% in the test on HOP-92 NSCLC. The growth is 88.7% with NCI-H522 lung, 103% with A549/ATCC NSCLC, 99.8% in the test with 786-0 renal and 104% in the test on COLO 205 colon.
Take `CN(CCCCCl)P(=O)(OCc1ccc([N+](=O)[O-])o1)C(F)(F)c1ccc(CC(=O)NC[C@@H](O)/C=C\[C@@H](O)[C@H](CO)Cc2ccccc2)cc1` (stereo not given in full): the growth in the test on NCI-H23 lung was 92.8%; with NCI-H226 lung it was 95.6%; in the test on NCI-H322M lung it was 96.6%; in the test on HOP-62 NSCLC, 96.6%; in the test on NCI-H460 lung, 102%; in the test with HOP-92 NSCLC it was 135%. Also, the growth in the test with NCI-H522 lung is -2.39% (active); with A549/ATCC NSCLC it was 85.3%; with 786-0 renal, 107%; in the test with COLO 205 colon, 103%.
With `O=C(O)c1c(=O)cccc2ssc12`, the growth was 0.447% (active) in the test on NCI-H23 lung; -14.8% (active) in the test with NCI-H226 lung; 62.1% in the test with NCI-H322M lung; -45.5% (active) in the test with HOP-62 NSCLC; 1.81% (active) in the test with NCI-H460 lung; -0.323% (active) in the test on HOP-92 NSCLC. The growth with NCI-H522 lung is -0.415% (active); in the test on A549/ATCC NSCLC, -51% (active); in the test with 786-0 renal, -10.1% (active); in the test on COLO 205 colon it was -45.7% (active).
Take `O=C1/C(=C/c2ccccc2O)N=C2SCCCN12`: the growth was 80.9% in the test on NCI-H23 lung; 97.2% in the test on NCI-H226 lung; 97.5% in the test with NCI-H322M lung; 88.4% in the test with HOP-62 NSCLC; 103% in the test with NCI-H460 lung; 80.9% in the test on HOP-92 NSCLC. The growth was 79.7% in the test on NCI-H522 lung, 101% in the test on A549/ATCC NSCLC, 98.8% in the test on 786-0 renal and 99.9% in the test on COLO 205 colon.
Take `COc1ccc(-c2cc(Nc3ccnc(N4CCOCC4)n3)on2)cc1`: the growth is 36.8% with NCI-H23 lung; 31.8% in the test with NCI-H226 lung; 47.1% in the test with NCI-H322M lung; 40.9% with HOP-62 NSCLC; 14.5% in the test on NCI-H460 lung; 74.8% with HOP-92 NSCLC. In addition, the growth with NCI-H522 lung is 4.99% (active); in the test on A549/ATCC NSCLC, 30.4%; with 786-0 renal it was 35.6%; with COLO 205 colon, 2.68% (active).
For `CC(=O)c1cc2c(N)c(C(=O)Nc3cccc(F)c3C)sc2nc1C`, the growth in the test on NCI-H23 lung was 94.2%; with NCI-H226 lung, 88%; in the test with NCI-H322M lung, 95.7%; in the test with HOP-62 NSCLC, 73.8%; with NCI-H460 lung it was 83.1%; in the test on HOP-92 NSCLC, 73.1%. Further, the growth with NCI-H522 lung is 82.1%; in the test on A549/ATCC NSCLC, 56.5%; in the test on 786-0 renal, 92.1%; in the test on COLO 205 colon, 74.3%.
As to `CN1CCN(c2nc(NCCCNc3ccnc4cc(Cl)ccc34)c3ccccc3n2)CC1`, the growth is 72.5% in the test on NCI-H23 lung; 70% in the test with NCI-H226 lung; 64.3% with NCI-H322M lung; 49% in the test with HOP-62 NSCLC; 28.5% with NCI-H460 lung; 68.4% with HOP-92 NSCLC. In addition, the growth in the test on NCI-H522 lung is 20.2%; in the test on A549/ATCC NSCLC, 29.2%; in the test with 786-0 renal, 74.6%; in the test on COLO 205 colon it was -6.18% (active).
For `CCOC(=O)c1c(C)oc2ncnc(N3CCN(C(=S)Nc4ccccc4)CC3)c12`, the growth with NCI-H23 lung was 90.8%; with NCI-H226 lung, 87.2%; in the test on NCI-H322M lung it was 92.3%; with HOP-62 NSCLC, 87.2%; in the test with NCI-H460 lung, 103%; with HOP-92 NSCLC, 83.3%. Moreover, the growth in the test with NCI-H522 lung was 80.9%; in the test with A549/ATCC NSCLC, 92%; with 786-0 renal, 97.8%; with COLO 205 colon it was 104%.
Regarding `Nc1n[nH]c2ccc([C@@H]3Nc4ccc5[nH]ncc5c4[C@H]4C5C=CC(C5)[C@@H]34)cc12` (stereo not given in full), the growth is 14.1% with NCI-H23 lung; -6.81% (active) with NCI-H226 lung; 43.8% in the test with NCI-H322M lung; 41.8% with HOP-62 NSCLC; -10.8% (active) in the test on NCI-H460 lung; 61.2% with HOP-92 NSCLC. Further, the growth is 14.3% in the test on NCI-H522 lung, 20.1% with A549/ATCC NSCLC, 30.3% in the test on 786-0 renal and 2.87% (active) with COLO 205 colon.
